PfHsp90 yeast 2: inhibits growth of yeast expressing Plasmodium falciparum Hsp90; S. cerevisiae expressing PfHsp90, BacTiter-Glo ATP, 48 h; yeast lacking PDR1 and PDR3 efflux regulators; inhibition, % at 9.4 µM; actives 0.32% (n = 310,000);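 active = every replicate shows inhibition above about 80%, whatever the replicate mean, limit read from the data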
tim23-1 inh: growth inhibitors of tim23-1 mutant yeast. inhibition, % at 20 µM. actives 1.3% (n = 330,000). S. cerevisiae tim23-1 growth, BacTiter-Glo luminescence, 24 h;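 active = growth inhibition of the mutant yeast at or above 50%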;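 also: temperature-sensitive mutant grown at 25 °C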
NALP3 yeast inh: inhibitors of NALP3 inflammasome in yeast | Yeast reconstituted NLRP3/ASC/caspase-1, beta-gal luminescence, 24 h | inhibition, % at 10 µM | actives 0.39% (n = 330,000) | AID 2825;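 active = inhibition of 50% or more; inactive = inhibition below 50%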
tim10-1 inh: growth inhibitors of tim10-1 mutant yeast. S. cerevisiae tim10-1 ts strain growth, BacTiter-Glo, 24 h. inhibition, % at 20 µM. actives 2.2% (n = 330,000);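 active = inhibition of at least 40%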;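 also: mutant grown at 25 °C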
TIM10 inh: inhibits growth of TIM10 yeast strain | S. cerevisiae TIM10 strain growth, BacTiter-Glo luminescence, 24 h | inhibition, % at 10 µM | actives 1.4% (n = 330,000) | AID 463195;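 active = inhibition of 40% or more at the single tested concentration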;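 also: wild-type TIM10 isogenic control strain grown at permissive 25 °C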
tim10-1 confirm: confirmation of tim10-1 mutant yeast growth inhibitors. shares compounds with tim10-1 inh. S. cerevisiae tim10-1 ts strain growth, BacTiter-Glo, 24 h. inhibition, % at 20 µM. actives 56% (n = 7,400). AID 463213;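 active = inhibition of yeast growth at or above a set limit in either of two repeat tests at 20 µM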;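 also: tim10-1 mutant grown at permissive 25 °C to find synthetic lethal compounds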
Numbers stand for hits; 0 = inactive; - = no result shown. Rows were chosen to be rich in hits. Some 3.7% of all compounds tested hit in one or more screens of this group.

SMILES	PfHsp90 yeast 2	tim23-1 inh	NALP3 yeast inh	tim10-1 inh	TIM10 inh	tim10-1 confirm
O=C(C=NNc1ccccc1)c1ccccc1	0	-	-	-	-	-
COc1ccc(-n2ccnc2SCC(=O)NC2CCCC2)c(OC)c1	0	0	0	0	0	-
Cc1ccnc(NC(=S)N2CCN(c3cccc(C(F)(F)F)c3)CC2)c1	0	0	0	43	0	0
CN(CC(=O)NCc1cccc(F)c1)C(=O)c1ccco1	0	0	0	0	0	-
N/C(=N\OC(=O)c1cccc(Cn2cc(C(F)(F)F)ccc2=O)c1)c1ccccc1	0	0	0	44	0	52
Cc1ccc(Cn2c(=S)[nH]c3ccc(N4CCOCC4)cc3c2=O)o1	-	0	0	46	0	0
CN(C)/C=C/C(=O)c1ccc(Br)s1	0	0	0	0	0	-
CCN(CC)S(=O)(=O)c1ccc2oc(C(=O)NCc3ccc(F)cc3)c(C)c2c1	0	0	0	44	0	39
CN1CCN(S(=O)(=O)c2ccc3ccccc3c2)CC1	0	0	0	0	0	-
CCOC(=O)C1CCN(C2CC(=O)N(c3cccc(Cl)c3)C2=O)CC1 (stereo not given)	0	0	0	42	0	37
CCCc1cc(=O)oc2cc(C)cc(OCC(=O)NC3CC3)c12	0	0	0	0	0	-
COc1cc(OC)c2c3c(c(C4CCCCC4)nc2c1)CCC3	0	0	0	52	0	30
O=C(NCC(c1cccs1)N1CCOCC1)c1ccc(Cl)s1 (stereo not given)	0	0	0	0	0	-
C[C@]12CCC(=O)C[C@@H]1CC[C@@H]1[C@@H]2CC[C@]2(C)C=CC[C@@H]12	0	0	0	52.0	0	69.7
COc1ccc(NC(=O)CO/N=C/C(=O)Nc2ccccc2C)c([N+](=O)[O-])c1	0	0	0	0	0	-
COCCN(C(=S)Nc1cc(C)cc(C)c1)C(C)c1ccco1 (stereo not given)	0	0	0	0	0	-
O=c1c2ccccc2oc2ccc(C#CC3(O)CCCCC3)cc12	0	0	0	45	0	36
COc1ccc(N2C(=O)C(Cl)=C(N3CCCC(C)C3)C2=O)cc1 (stereo not given)	0	0	0	42	0	0
Nc1ccc(SC(F)(F)F)cc1C(=O)c1ccccc1	0	0	0	50.2	0	0
COc1cccc(C(C(=O)NC2CCCC2)N(C(=O)c2csnn2)C2CC2)c1 (stereo not given)	0	0	0	0	0	-
CCCC(=O)Nc1ccc(C(=O)/C=C/c2ccc(SC)cc2)cc1	0	0	0	44.8	0	33.9
Cc1ccc(-c2cc(C(=O)N3CCN(C(=O)c4ccco4)CC3)[nH]n2)cc1C	0	0	0	0	0	-
O=C(c1ccc(F)cc1)C1CCN(C(=S)Nc2ccccc2Cl)CC1	0	0	0	0	0	-
COc1cccc(C2C3=C(CC(C)(C)CC3=O)Nc3cc4c(cc32)OCO4)c1 (stereo not given)	0	0	0	44	0	0
O=C(CN1C(=O)CCS(=O)(=O)c2ccccc21)Nc1ccccc1F	0	0	0	0	0	-
SMILES	PfHsp90 yeast 2	tim23-1 inh	NALP3 yeast inh	tim10-1 inh	TIM10 inh	tim10-1 confirm
COCCN(C(=S)Nc1ccc(OC)cc1)C(C)c1cccs1 (stereo not given)	0	0	0	41	0	0
CSCCC(NC(=O)c1ccccc1Br)C(=O)NC(C)CCc1ccccc1 (stereo not given)	0	0	0	76	0	0
O=C1CC(N2CCN(c3cccc(C(F)(F)F)c3)CC2)C(=O)N1c1ccccc1 (stereo not given)	-	0	0	41	0	0
COc1ccc(OC)c(C(=O)c2coc3ccc(O)c(CN(C)C)c23)c1	0	0	0	0	0	-
Cc1nc([N+](=O)[O-])c(N2CCN(Cc3ccccc3)CC2)n1Cc1ccccc1	0	0	0	0	0	-
O=C(CN1CCC(n2nnc3cc(C(F)(F)F)ccc32)CC1)N1CCc2ccccc21	0	0	0	46	0	36
CCc1nc2ccc(C(=O)NCc3ccc(C)o3)cc2nc1CC	0	0	0	49	0	0
Cc1ccccc1-c1nc2ccccc2c(=O)n1/N=C/c1ccccc1[N+](=O)[O-]	-	0	0	44	0	0
O=C(Nc1ccc2oc(-c3cccc(F)c3)nc2c1)c1ccccc1F	0	0	0	0	0	-
O=c1[nH]c(CN2CCN(S(=O)(=O)c3ccc(Cl)cc3)CC2)nc2cc(Cl)ccc12	0	0	0	48	0	31
O=C1CN2C(=Nc3ccc(Br)cc3C2c2ccccc2)CCN1 (stereo not given)	0	0	0	0	0	-
COCCCNC(=S)N1CCN(c2nc(C)nc3sc4c(c23)CCCC4)CC1	0	0	0	0	0	-
CC(=O)Nc1ccc(NC(=O)CCCCCN2C(=O)c3ccccc3C2=O)cc1	0	0	0	0	0	-
C/C(=N\NC(=S)NC(C)C)c1ccc(-n2ccnc2)cc1	-	0	0	43	0	0
CC1=NN(Cc2ccccc2)C(=O)/C1=C\c1ccc(N(C)C)cc1	0	0	0	0	0	-
Cc1cc(N/N=C/c2ccc(O)cc2O)nc(-c2ccccc2O)n1	0	-	-	-	-	-
CCC1Nc2ncnc(N3CCCCC3)c2N(Cc2ccc(Br)cc2)C1=O (stereo not given)	0	0	0	0	0	-
O=C(NNC(=S)Nc1cccc(C(F)(F)F)c1)c1cccc(Cl)c1	0	0	0	50.1	0	45.6
COc1ccc(NC(=O)C2CCCN(c3ncnc4onc(-c5ccc(F)cc5)c34)C2)cc1 (stereo not given)	0	0	0	42	0	0
Cc1cccc(-c2noc(CCC(=O)NCCc3ccccc3)n2)c1	0	0	0	0	0	-
CCCn1nnnc1SCC(=O)NCc1ccc2c(c1)OCO2	0	0	0	0	0	-
O=C(COc1ccc(Br)cc1Br)NC(=O)NC1CCCC1	0	0	0	0	0	-
Cc1ccc(-c2nnc(N3CCC(C)CC3)c3ccccc23)cc1C	0	0	0	0	0	-
CSc1ccc(/C=C/C(=O)c2ccc(NC(C)=O)cc2)cc1	0	0	0	0	0	-
CCN(CC)C(=O)N1CCc2ccccc2C1CN1C(=O)c2ccccc2C1=O (stereo not given)	0	0	0	48	0	0
SMILES	PfHsp90 yeast 2	tim23-1 inh	NALP3 yeast inh	tim10-1 inh	TIM10 inh	tim10-1 confirm
O=C(CN1CCC(C(=O)c2ccc(Cl)cc2)CC1)Nc1ccc2c(c1)OCCO2	0	0	0	44.1	0	0
COc1cc(OC)cc(C(=O)OCCCOC(=O)c2cc(OC)cc(OC)c2)c1	0	0	0	0	0	-
CCOc1ccc(NC(=O)c2ccco2)c([N+](=O)[O-])c1	0	0	0	0	0	-
O=[N+]([O-])c1ccc(N2CCCCCC2)c(S(=O)(=O)N2CCCCC2)c1	0	0	0	47.8	0	0
CC1=C(C(=O)Nc2cccc(C(=O)NC3CCCC(C)C3C)c2)SCCO1 (stereo not given)	0	0	0	49	0	0
O=C(CN1CCC(n2nnc3cc(F)ccc32)CC1)Nc1ccc2c(c1)CCC2	0	0	0	47	0	0
